Reference: PubChem BioAssay (EPA / NIEHS)
“And” between values parts separate entries of the source, which are not always exact repeats. Equal entries are not always repeated. The source made the active and inactive calls. The calls were made as follows: active = hit-call score of the fitted dose curve at least 0.9, where 1 is the maximum; inactive = score below 0.9.

Each compound was assayed on Protein phosphatase 2A (PPP2R4), PTPA (gene 5524) (assay: LTEA_HepaRG_PPP2R4: Life Technologies and Expression Analysis (LTEA) Assay for Protein phosphatase 2A (PPP2R4) using HepaRG (AID 2283522)). Conditions: mRNA level, 48 h; actives raise or lower the signal.
Description: LTEA_HepaRG is a cell based, multiplexed-readout assay that uses HepaRG, a human liver cell line, with measurements taken at 48 hours after chemical dosing on a 96-well plate.LTEA_HepaRG_PPP2R4 is one of 102 assay component(s) measured in the LTEA HepaRG cell culture assay. It is a marker of Cell proliferation, survival, death.Data from the assay component LTEA_HepaRG_PPP2R4 was analyzed into 1 endpoint. This assay endpoint, LTEA_HepaRG_PPP2R4, was analyzed with bidirectional fitting relative to DMSO as the negative control and baseline of activity. Using a type of inducible reporter, measures of mRNA induction for gain or loss-of-signal activity can be used to understand regulation of transcription factor activity. To generalize the intended target to other relatable targets, this assay endpoint is annotated to the phosphatase intended target family, where the subfamily is serine/threonine phosphatase.
A total of 1060 chemcials from the ToxCast library were tested in eight-point concentration-response experiments. Cell culture and cytotoxicity assays were conducted at Thermo Fisher Scientific's Custom Services facility (Madison, WI). A single lot of human HepaRG cells (Thermo Fisher Scientific, Frederick, MD) was used for the cell culture experiments. 96-well format collagen type I coated plates of human HepaRG cells were prepared using established methods. Briefly, cryopreserved HepaRG cells were thawed, plated at a density of approximately 100,000 cells/well in HepaRG Thaw, Plate, and General Purpose media (HPRG770, Thermo Fisher Scientific), and incubated for 48 hours. 0.5% DMSO was selected as vehicle control to balance the requisite need of DMSO in HepaRG cultures to maintain differentiation (for example, baseline metabolism, proportions of hepatocytes vs. cholangiocytes), while enabling further hepatic receptor pathway activation (for example, PXR and CAR) in response to chemical exposure. 48 hours after plating, the culture medium was replaced with HepaRG Serum-Free Incudtion Media. Cells were exposed to each test chemical in duplicate and maintained in CO2 incubators for another 48 hours. Chemical plates were thawed to room temperature and 200x concentrations of treatment groups were prepared. 8-point conentration-reponse curves were made with the highest exposure at 100 uM, followed by half-log dilutions, all in 0.5% DMSO. Each test plate contained variouse controls, induction positive controls (1mM phenobarbital), cytotoxicity positive controls ([…] aflatoxin B1), vehicle controls (0.5% DMSO), and total lysis controls (0.5% DMSO). Cell morphology images were taken using an Essen IncuCyte FLR automated microscope, with six 96-well plates imaged in about 24 minutes. Images were captured and exported and JPEG files. Spent culture media was transfered to black-well plates for the LDH assay, and remaining media was sorted at -80 C for later use. Cells were treated with RLT buffer and frozen until shipped for gene expression analysis. Total RNA was isolated from the cell suspension in 75 uL of Buffer RLT (Qiagen, Germantown, MD 20874) by Quintiles/Expression Analysis (Durham, NC) using a custom isolation procedure. Total RNA from each plate well was transferred to a preamplification plate. Fluidigm's 96.96 Dynamic ArrayTM (Fluidigm, Amsterdam, the Netherlands) technology was used for gene expression analyses by quantitative reverse transcription polymerase chain reaction (qRT-PCR, performed by Quintiles/Expression Analysis, Durham, NC)89. Standard TaqManTM Assays (Applied Biosystems/ThermoFisher Scientific, Foster City, CA) were used to assess the expression of 93 genes selected based on their selectivity and sensitivity to important hepatic receptors known to be modulated by environmental chemicals; importance in human hepatocyte functionality; and hepatotoxicity. […]

| Compound | outcome | AC50 |
| --- | --- | --- |
| CCOC(=O)COc1cc(-n2ncc(C(F)(F)F)c(C)c2=O)c(F)cc1Cl | inactive |  |
| CCC(C)OC(=O)N1CCCCC1CCO (stereo not given) | inactive |  |
| CCCCC(CC)CN1C(=O)C2C3C=CC(C3)C2C1=O (stereo not given) |  | 50 µM (active) |
| OB(O)O | inactive |  |
| CCOC(=O)C(C)Oc1ccc(Oc2cnc3cc(Cl)ccc3n2)cc1 (stereo not given) | inactive |  |
| CSC(=O)c1cccc2nnsc12 | inactive |  |
| CCSC(=O)N(CC(C)C)CC(C)C | inactive |  |
| C[C@]12CC[C@@H]3c4ccc(O)cc4C[C@@H](CCCCCCCCCS(=O)CCCC(F)(F)C(F)(F)F)[C@H]3[C@@H]1CC[C@@H]2O (stereo not given in full) |  | 0.0315 µM (active) |
| c1ccc(Nc2ccccc2)cc1 | inactive |  |
| CN(C)C(=O)Nc1ccc(Cl)c(Cl)c1 | inactive |  |
| C=CCOC(Cn1ccnc1)c1ccc(Cl)cc1Cl (stereo not given) |  | 87.5 µM (active) |
| COC(=O)c1ccccc1C(=O)O | inactive |  |
| CCCOC(=O)NCCCN(C)C | inactive |  |
| CC(=O)S[C@@H]1CC2=CC(=O)CC[C@]2(C)[C@H]2CC[C@@]3(C)[C@@H](CC[C@@]34CCC(=O)O4)[C@H]12 | inactive |  |
| COC(=O)CSc1cc(N=c2sc(=O)n3n2CCCC3)c(F)cc1Cl | inactive |  |
| CCN(CC)C(=O)c1cccc(C)c1 | inactive |  |
| N#CSCSc1nc2ccccc2s1 | inactive |  |
| S=C([S-])NCCNC(=S)[S-].[Mn+2] |  | 5.29 µM (active) |
| CC(C)(C)[C@@H](O)[C@@H](Cc1ccc(Cl)cc1)n1cncn1 | inactive |  |
| Oc1ccc(C(c2ccc(O)cc2)C(Cl)(Cl)Cl)cc1 |  | 82.3 µM (active) |

| Compound | outcome | AC50 |
| --- | --- | --- |
| COC(=O)c1ccc(I)cc1S(=O)(=O)NC(=O)Nc1nc(C)nc(OC)n1 | inactive |  |
| CCNc1nc(N)nc(Cl)n1 | inactive |  |
| CCOC(=O)NCCOc1ccc(Oc2ccccc2)cc1 | inactive |  |
| CCCOC(=O)c1ccc(C(=O)OCCC)nc1 | inactive |  |
| O=C(O)C1(C(=O)Nc2ccc(Cl)cc2Cl)CC1 |  | 61.9 µM (active) |
| C#CCOC(=O)[C@@H](C)Oc1ccc(Oc2ncc(Cl)cc2F)cc1 | inactive |  |
| c1ccc2[nH]c(-c3cscn3)nc2c1 | inactive |  |
| CC(C)(c1ccc(O)cc1)c1ccc(O)cc1 | inactive |  |
| CCCCCOC(=O)COc1cc(N2C(=O)C3=C(CCCC3)C2=O)c(F)cc1Cl | inactive |  |
| CCCCC(CC)COC(=O)c1ccccc1C(=O)O (stereo not given) | inactive |  |
| N[C@@H](Cc1cc(I)c(Oc2ccc(O)c(I)c2)c(I)c1)C(=O)O | inactive |  |
| O=C(c1ccccc1)C1CCCCC1 | inactive |  |
| CCOC(=O)c1ccc(O)cc1 | inactive |  |
| COCCO | inactive |  |
| O=C(c1ccc(O)cc1O)c1ccc(O)cc1O | inactive |  |
| CCCCOC(=O)C(C)Oc1ccc(Oc2ccc(C(F)(F)F)cn2)cc1 (stereo not given) | inactive |  |
| CC(=O)[C@H]1CC[C@H]2[C@@H]3CCC4=CC(=O)CC[C@]4(C)[C@H]3CC[C@]12C |  | 87.5 µM (active) |
| O=C(O)c1ccccc1 | inactive |  |
| S=C(S)NCCNC(=S)S.[Mn+2].[S-]C([S-])=NCCN=C([S-])[S-].[Zn+2] |  | 960 nM (active) and 2.26 µM (active) |
| CCCN(CCC)C(=O)SCC | inactive |  |
